About 7,900 targets were measured; listed, in parts, are those with a hit and a random draw of the rest. About 0.6% of all pairs of compound and target were hits. Values without a mark were called inactive.
How the values were obtained:
Test in all cases: log2 fold change, soluble protein after heating vs DMSO (PISA); higher = thermal stabilisation; K562 cells, 10 uM, 30 min; active = over 0.2 and 3.5 SD of the protein, either way, in both replicates (recomputed)
[1] = target: ZEB2 (UniProt O60315)
Procedure, shortened: (§1)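 K562 cells at 2×10^6 cells/mL were treated for 30 min with 10 μM compound, and aliquots were heated for 3 min over 48°C-58°C before pooling. Extraction used PBS with 0.5% NP-40 at 4°C, and soluble protein was the supernatant after 21,000xg for 90 min, measured by TMTpro 16plex LC-MS/MS with channel sums equalised. Thermal stability values, relative to control samples and from duplicates, are log2 fold changes.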

[2] = target: ZER1 (UniProt Q7Z7L7)
Sequence of ZER1 (Q7Z7L7 whole entry, looked up): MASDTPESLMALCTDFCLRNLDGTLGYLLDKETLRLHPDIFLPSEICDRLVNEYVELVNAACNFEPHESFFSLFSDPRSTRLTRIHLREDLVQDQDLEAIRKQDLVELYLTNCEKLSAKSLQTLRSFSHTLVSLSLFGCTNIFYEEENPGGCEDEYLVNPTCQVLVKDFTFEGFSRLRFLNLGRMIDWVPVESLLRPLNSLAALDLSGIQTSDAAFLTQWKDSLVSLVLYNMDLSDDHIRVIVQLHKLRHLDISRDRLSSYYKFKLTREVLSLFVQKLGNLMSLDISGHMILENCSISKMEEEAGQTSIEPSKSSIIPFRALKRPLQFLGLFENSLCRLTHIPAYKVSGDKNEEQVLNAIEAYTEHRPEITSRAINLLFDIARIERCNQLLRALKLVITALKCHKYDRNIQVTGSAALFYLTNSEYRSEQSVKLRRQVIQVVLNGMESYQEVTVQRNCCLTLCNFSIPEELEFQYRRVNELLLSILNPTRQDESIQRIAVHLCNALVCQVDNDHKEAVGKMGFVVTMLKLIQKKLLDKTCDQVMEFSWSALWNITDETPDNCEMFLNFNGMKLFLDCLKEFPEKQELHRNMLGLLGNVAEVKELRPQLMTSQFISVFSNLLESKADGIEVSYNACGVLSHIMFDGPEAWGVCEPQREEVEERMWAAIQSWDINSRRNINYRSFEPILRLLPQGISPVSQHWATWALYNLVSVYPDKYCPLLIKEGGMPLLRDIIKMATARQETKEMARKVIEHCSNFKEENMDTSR
Procedure, shortened: as §1

[3] = target: ZFAND5 (UniProt O76080)
Sequence of ZFAND5 (O76080 whole entry, looked up): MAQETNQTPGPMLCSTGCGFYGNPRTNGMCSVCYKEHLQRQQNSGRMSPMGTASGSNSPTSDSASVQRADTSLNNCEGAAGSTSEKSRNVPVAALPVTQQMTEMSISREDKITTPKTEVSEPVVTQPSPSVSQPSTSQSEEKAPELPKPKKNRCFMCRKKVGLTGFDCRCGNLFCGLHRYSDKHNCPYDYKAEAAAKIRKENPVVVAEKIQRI
Procedure, shortened: as §1

[4] = target: ZFAND6 (UniProt Q6FIF0)
Sequence of ZFAND6 (Q6FIF0 whole entry, looked up): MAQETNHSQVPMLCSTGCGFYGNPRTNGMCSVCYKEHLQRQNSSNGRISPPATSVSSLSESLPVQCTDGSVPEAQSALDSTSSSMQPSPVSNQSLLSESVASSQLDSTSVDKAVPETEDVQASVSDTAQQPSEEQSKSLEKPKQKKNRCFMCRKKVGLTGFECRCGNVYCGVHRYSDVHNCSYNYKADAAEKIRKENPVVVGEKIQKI
Procedure, shortened: as §1

[5] = target: ZFP91 (UniProt Q96JP5)
Sequence of ZFP91 (Q96JP5 whole entry, looked up): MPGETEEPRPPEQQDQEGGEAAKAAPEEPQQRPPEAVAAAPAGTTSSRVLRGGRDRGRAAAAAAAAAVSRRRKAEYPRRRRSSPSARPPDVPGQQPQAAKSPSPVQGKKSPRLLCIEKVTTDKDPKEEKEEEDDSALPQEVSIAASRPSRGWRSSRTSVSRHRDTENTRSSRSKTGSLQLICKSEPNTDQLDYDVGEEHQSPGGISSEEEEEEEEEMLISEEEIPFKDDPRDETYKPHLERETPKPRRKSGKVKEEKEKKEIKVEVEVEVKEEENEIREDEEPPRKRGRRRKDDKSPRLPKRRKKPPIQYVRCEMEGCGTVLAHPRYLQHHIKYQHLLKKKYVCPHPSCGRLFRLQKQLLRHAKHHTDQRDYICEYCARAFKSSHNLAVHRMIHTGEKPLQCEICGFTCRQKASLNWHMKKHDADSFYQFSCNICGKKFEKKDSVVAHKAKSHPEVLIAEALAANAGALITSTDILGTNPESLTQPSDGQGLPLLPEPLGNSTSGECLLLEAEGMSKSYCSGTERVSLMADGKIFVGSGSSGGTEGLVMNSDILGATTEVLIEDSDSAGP
Procedure, shortened: as §1

[6] = target: ZFPL1 (UniProt O95159)
Sequence of ZFPL1 (O95159 whole entry, looked up): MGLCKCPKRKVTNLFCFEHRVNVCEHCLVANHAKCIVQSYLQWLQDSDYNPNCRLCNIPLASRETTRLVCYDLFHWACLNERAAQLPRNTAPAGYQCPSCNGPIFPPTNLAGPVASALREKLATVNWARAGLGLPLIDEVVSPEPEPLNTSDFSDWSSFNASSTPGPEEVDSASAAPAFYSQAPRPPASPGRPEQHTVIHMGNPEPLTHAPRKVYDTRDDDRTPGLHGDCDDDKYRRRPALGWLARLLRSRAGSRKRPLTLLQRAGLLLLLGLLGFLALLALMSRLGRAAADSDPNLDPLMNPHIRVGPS
Procedure, shortened: as §1

[7] = target: ZMAT2 (UniProt Q96NC0)
Sequence of ZMAT2 (Q96NC0 whole entry, looked up): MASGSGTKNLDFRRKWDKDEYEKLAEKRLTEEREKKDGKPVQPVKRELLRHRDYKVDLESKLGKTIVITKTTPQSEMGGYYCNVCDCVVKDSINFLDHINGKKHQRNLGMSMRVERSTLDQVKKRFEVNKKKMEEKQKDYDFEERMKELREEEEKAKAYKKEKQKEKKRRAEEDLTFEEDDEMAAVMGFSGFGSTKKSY
Procedure, shortened: as §1

[8] = target: ZMYM1 (UniProt Q5SVZ6)
Procedure, shortened: as §1

[9] = target: ZMYM3 (UniProt Q14202)
Procedure, shortened: as §1

[10] = target: ZNF143 (UniProt P52747)
Sequence of ZNF143 (P52747 whole entry, looked up): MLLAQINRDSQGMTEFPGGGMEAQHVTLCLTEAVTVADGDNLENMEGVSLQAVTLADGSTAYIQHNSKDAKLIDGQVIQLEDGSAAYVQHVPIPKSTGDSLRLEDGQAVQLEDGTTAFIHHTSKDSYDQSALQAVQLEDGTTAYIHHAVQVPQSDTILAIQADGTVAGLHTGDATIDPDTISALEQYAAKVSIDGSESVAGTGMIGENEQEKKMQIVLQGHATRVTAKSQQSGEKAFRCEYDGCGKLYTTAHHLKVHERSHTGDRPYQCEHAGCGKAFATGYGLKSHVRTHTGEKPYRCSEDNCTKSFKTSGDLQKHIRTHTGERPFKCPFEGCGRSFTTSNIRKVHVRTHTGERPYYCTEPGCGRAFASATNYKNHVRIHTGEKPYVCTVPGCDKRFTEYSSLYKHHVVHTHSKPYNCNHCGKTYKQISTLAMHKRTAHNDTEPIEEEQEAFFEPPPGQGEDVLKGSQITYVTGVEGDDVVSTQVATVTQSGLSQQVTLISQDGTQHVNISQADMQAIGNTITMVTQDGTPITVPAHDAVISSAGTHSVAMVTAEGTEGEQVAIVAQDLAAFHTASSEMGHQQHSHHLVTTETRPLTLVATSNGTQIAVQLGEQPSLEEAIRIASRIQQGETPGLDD
Procedure, shortened: as §1

[11] = target: ZNF217 (UniProt O75362)
Procedure, shortened: as §1

[12] = target: ZNF239 (UniProt Q16600)
Procedure, shortened: as §1

[13] = target: ZNF277 (UniProt Q9NRM2)
Sequence of ZNF277 (Q9NRM2 whole entry, looked up): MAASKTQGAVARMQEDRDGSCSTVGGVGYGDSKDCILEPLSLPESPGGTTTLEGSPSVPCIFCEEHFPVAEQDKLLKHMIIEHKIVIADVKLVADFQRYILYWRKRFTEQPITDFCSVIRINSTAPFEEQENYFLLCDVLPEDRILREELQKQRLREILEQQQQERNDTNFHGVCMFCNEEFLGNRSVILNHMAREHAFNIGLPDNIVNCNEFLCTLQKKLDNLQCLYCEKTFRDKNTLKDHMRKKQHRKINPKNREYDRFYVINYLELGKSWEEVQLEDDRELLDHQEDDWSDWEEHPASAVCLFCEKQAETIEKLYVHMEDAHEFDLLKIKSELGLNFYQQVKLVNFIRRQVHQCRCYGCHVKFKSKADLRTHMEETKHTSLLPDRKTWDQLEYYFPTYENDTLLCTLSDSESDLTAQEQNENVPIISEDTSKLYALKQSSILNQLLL
Procedure, shortened: as §1

[14] = target: ZNF511 isoform 1 (UniProt Q8NB15)
Procedure, shortened: as §1

[15] = target: ZNF512 (UniProt Q96ME7)
Sequence of ZNF512 (Q96ME7 whole entry, looked up): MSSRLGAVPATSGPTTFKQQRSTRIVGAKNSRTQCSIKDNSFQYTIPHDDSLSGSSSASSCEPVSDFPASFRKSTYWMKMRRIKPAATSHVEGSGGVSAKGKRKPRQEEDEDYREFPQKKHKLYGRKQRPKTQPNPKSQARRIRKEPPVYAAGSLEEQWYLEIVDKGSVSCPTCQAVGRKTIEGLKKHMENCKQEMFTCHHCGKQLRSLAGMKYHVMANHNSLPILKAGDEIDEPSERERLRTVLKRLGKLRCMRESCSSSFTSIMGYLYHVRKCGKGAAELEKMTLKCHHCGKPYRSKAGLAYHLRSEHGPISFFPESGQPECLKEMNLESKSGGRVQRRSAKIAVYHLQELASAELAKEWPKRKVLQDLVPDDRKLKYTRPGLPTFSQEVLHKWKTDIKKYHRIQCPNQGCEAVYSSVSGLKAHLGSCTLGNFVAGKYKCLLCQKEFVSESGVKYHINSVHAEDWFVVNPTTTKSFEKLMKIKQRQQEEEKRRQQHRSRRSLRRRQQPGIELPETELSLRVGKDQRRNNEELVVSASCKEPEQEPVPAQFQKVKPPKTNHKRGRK
Procedure, shortened: as §1

[16] = target: ZNF579 (UniProt Q8NAF0)
Sequence of ZNF579 (Q8NAF0 whole entry, looked up): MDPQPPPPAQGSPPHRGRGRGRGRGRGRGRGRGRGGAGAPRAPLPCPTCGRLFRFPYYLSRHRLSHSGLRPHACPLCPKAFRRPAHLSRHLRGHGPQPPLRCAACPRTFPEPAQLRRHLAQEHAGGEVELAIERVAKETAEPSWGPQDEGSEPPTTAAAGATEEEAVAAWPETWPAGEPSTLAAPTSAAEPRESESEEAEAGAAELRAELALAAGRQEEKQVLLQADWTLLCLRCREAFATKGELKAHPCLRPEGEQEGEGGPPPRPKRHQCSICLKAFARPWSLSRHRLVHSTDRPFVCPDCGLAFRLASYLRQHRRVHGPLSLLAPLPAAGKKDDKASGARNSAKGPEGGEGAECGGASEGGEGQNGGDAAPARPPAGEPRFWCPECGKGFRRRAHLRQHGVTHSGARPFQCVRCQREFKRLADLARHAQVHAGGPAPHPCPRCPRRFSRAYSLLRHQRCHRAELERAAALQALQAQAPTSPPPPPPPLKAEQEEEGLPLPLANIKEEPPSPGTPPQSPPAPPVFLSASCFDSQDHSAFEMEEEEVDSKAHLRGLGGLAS
Procedure, shortened: as §1

[17] = target: ZNF609 (UniProt O15014)
Procedure, shortened: as §1

[18] = target: ZNF622 (UniProt Q969S3)
Sequence of ZNF622 (Q969S3 whole entry, looked up): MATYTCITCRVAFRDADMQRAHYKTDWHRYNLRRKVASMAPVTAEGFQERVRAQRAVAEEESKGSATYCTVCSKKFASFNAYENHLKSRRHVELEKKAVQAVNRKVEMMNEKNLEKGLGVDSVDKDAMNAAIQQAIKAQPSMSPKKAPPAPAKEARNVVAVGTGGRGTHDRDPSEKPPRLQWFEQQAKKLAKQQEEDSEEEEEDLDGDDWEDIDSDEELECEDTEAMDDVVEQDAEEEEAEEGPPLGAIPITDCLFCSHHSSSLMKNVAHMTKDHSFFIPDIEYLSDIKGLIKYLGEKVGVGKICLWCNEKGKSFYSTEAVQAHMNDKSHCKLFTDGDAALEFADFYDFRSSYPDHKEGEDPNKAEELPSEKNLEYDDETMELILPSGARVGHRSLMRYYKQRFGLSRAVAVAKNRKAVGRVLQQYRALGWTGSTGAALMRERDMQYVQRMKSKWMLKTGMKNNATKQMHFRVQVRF
Procedure, shortened: as §1

[19] = target: ZRANB2 (UniProt O95218)
Procedure, shortened: as §1

[20] = target: ZNF580 (UniProt Q9UK33)
Procedure, shortened: as §1

Structure (SMILES) | log2 fold change [1] | log2 fold change [2] | log2 fold change [3] | log2 fold change [4] | log2 fold change [5] | log2 fold change [6] | log2 fold change [7] | log2 fold change [8] | log2 fold change [9] | log2 fold change [10] | log2 fold change [11] | log2 fold change [12] | log2 fold change [13] | log2 fold change [14] | log2 fold change [15] | log2 fold change [16] | log2 fold change [17] | log2 fold change [18] | log2 fold change [19] | log2 fold change [20]
COc1cc2ncnc(Nc3ccc(F)c(Cl)c3)c2cc1OCCCN1CCOCC1 [gefitinib] | -0.086 | -0.031 | -0.006 | -0.005 | 0.02 | 0.065 | -0.021 | 0.014 | 0.034 | -0.098 | 0.001 | -0.267 | -0.053 | -0.192 | -0.02 | 0.111 | -0.069 | 0 | 0.034 | 
O=C(O)c1ccc2c(c1)nc(Nc1cccc(Cl)c1)c1ccncc12 [silmitasertib] | -0.001 | 0.028 | -0.03 | -0.018 | 0.086 | 0.003 | 0.028 | 0.255 | -0.012 | 0.023 | -0.073 | 0.29 | 0.105 | 0.076 | 0.234 | -0.016 | 0.02 | -0.058 | 0.018 | 
CC1=C(C(=O)Nc2cc3cn[nH]c3cc2F)C(c2ccc(C(F)(F)F)cc2)CC(=O)N1 (stereo not given) | -0.076 | -0.112 | 0.058 | -0.013 | 0.058 | 0.041 | 0.026 | 0.088 | 0.062 | 0.033 | -0.033 | 0.283 | -0.009 | -0.006 | -0.261 | -0.003 | -0.117 | -0.083 | 0.025 | 
CC[C@H](C)n1cc(C)c2c(C(=O)NCc3c(C)cc(C)[nH]c3=O)cc(-c3ccc(N4CCNCC4)nc3)cc21 | 0.173 | 0.064 | -0.045 | -0.05 | 0.04 | -0.013 | -0.073 | -0.016 | 0.055 | 0.068 | 0.045 | -0.096 | 0.02 | -0.058 | -0.002 | 0.167 | 0.076 | -0.012 | 0 | 
Cc1ccc2c(=O)c3ccccc3n(CCCN)c2c1C | -0.476 (active) | -0.017 | -0.095 | 0 | -0.432 (active) | 0.079 | -0.04 | 0.024 | -0.058 | -0.043 | -0.142 | 0.011 | -0.126 | 0.17 |  | -0.168 | 0.205 | -0.285 (active) | -0.399 (active) | -0.196
Cc1nc(Nc2n[nH]c3c2CN(C(=O)N[C@H](CN(C)C)c2ccccc2)C3(C)C)c2sccc2n1 | -0.149 | -0.141 | 0.038 | 0.028 | -0.059 | -0.034 | 0.07 | -0.063 | -0.01 | -0.047 | -0.055 | -0.012 | 0.231 | 0.005 | 0.187 | -0.115 | -0.018 | 0.091 | -0.032 | 
CNC(=O)c1ccc(Nc2ncc(C(F)(F)F)c(NCc3nccnc3N(C)S(C)(=O)=O)n2)cc1 [defactinib] | 0.019 | 0.027 | 0.085 | -0.045 | 0.054 | -0.083 | -0.014 | 0.558 (active) | -0.013 | -0.171 | -0.145 | -0.014 | 0.161 | -0.128 |  | 0.019 | -0.046 | 0.057 | -0.046 | -0.099
COc1cc(Nc2ncc3c(n2)-c2ccc(Cl)cc2C(c2c(F)cccc2OC)=NC3)ccc1C(=O)O [alisertib] | 0.103 | -0.006 | -0.057 | -0.079 | -0.013 | 0.014 | -0.045 | -0.021 | 0.057 | -0.05 | -0.092 | -0.004 | 0.028 | 1.14 | -0.286 | -0.082 | -0.021 | -0.028 | -0.058 | 
CC[C@H](C)[C@H](NC(=O)[C@H]([C@@H](C)CC)N(C)C(C)=O)C(=O)N[C@H](C(=O)N[C@@H](CC(C)C)C(=O)[C@@]1(C)CO1)[C@@H](C)O [epoxomicin] | -0.026 | 0.048 | 0.345 (active) | 0.051 | -0.045 | 0.134 | 0.103 | -0.05 | -0.033 | 0.026 | 0.075 | -0.051 | -0.06 | -0.045 | 0.085 | -0.024 | -0.271 | 0.056 | -0.016 | 
CN(C)CC(=O)Nc1ccc2[nH]c(=O)c3ccccc3c2c1 | -0.124 | -0.099 | -0.119 | -0.052 | -0.074 | 0 | -0.018 | -0.046 | -0.067 | -0.025 | 0.06 | -0.1 | -0.003 | 0.068 |  | -0.026 | 0.047 | -0.024 | -0.048 | 0.046
Cc1cn(-c2cc(NC(=O)c3ccc(C)c(Nc4nccc(-c5cccnc5)n4)c3)cc(C(F)(F)F)c2)cn1 [nilotinib] | 0.025 | 0.098 | 0.098 | 0.014 | 0.023 | -0.047 | 0.012 | -0.009 | 0.041 | -0.105 | -0.082 | -0.022 | -0.207 | -0.17 | -0.031 | 0.105 | 0.03 | 0.046 | 0.052 | 
COc1cccc2cc(-c3nc([C@H]4CC[C@H](C(=O)O)CC4)n4ncnc(N)c34)[nH]c12 | 0.051 | 0.067 | 0.129 | 0.046 | -0.042 | -0.039 | 0.071 | -0.128 | 0.001 | 0.05 | 0.043 | 0.548 | -0.24 | 0.099 | -0.041 | -0.078 | -0.028 | 0.01 | -0.01 | 
Cc1cc(Nc2cc(N3CCN(C)CC3)nc(Sc3ccc(NC(=O)C4CC4)cc3)n2)n[nH]1 [tozasertib] | 0.022 | 0.008 | -0.076 | -0.084 | 0.01 | 0.009 | -0.039 | -0.043 | -0.033 | 0.057 | -0.07 | -0.116 | 0.202 | 0.049 |  | 0.041 | 0.078 | -0.064 | -0.029 | -0.138
CCCc1cc(C)[nH]c(=O)c1CNC(=O)c1cc(-c2ccnc(N3CCN(C)CC3)c2)cc2c1cnn2C(C)C | -0.067 | -0.125 | -0.038 | -0.051 | 0.074 | -0.05 | -0.044 | -0.017 | 0.067 | -0.006 | 0.003 | -0.662 (active) | 0.154 | 0.08 | 0.363 | 0.058 | -0.003 | -0.01 | 0.028 | 
O=C1NC(=O)C(c2cnc3ccccn23)=C1c1cn2c3c(cc(F)cc13)CN(C(=O)N1CCCCC1)CC2 | 0.116 | -0.198 | -0.157 | -0.013 | 0.073 | -0.003 | 0.012 | 0.045 | 0.003 | -0.042 | -0.102 | 0.082 | 0.124 | -0.095 | -0.023 | 0.038 | -0.571 (active) | 0.043 | 0.12 | 

From the supplement of paper PMC10849652
